In ChEMBL document CHEMBL3988442, “University of Dundee, Small-Polar-MMV Screening Library” (2021) one finds Percent Effect data, which are given here for four compounds.

For some of these results: Results with a measured potency or affinity are listed apart.

Common to all, as to set-up: scale not given: direction of the effect not stated beside the values
The target of test [1] is Protein translocase subunit SecA (Escherichia coli (strain K12)) (UniProt P10408). The test is described as follows: Assay to Identify E. coli SecA ATPase Inhibitors. The class given is functional. The settings on record: 30 µM.
Test [2] has as its target T1, Ubiquitin-activating enzyme e1, putative (Leishmania donovani (strain BPK282A1)) (UniProt E9BSI1).
T1 sequence (whole entry): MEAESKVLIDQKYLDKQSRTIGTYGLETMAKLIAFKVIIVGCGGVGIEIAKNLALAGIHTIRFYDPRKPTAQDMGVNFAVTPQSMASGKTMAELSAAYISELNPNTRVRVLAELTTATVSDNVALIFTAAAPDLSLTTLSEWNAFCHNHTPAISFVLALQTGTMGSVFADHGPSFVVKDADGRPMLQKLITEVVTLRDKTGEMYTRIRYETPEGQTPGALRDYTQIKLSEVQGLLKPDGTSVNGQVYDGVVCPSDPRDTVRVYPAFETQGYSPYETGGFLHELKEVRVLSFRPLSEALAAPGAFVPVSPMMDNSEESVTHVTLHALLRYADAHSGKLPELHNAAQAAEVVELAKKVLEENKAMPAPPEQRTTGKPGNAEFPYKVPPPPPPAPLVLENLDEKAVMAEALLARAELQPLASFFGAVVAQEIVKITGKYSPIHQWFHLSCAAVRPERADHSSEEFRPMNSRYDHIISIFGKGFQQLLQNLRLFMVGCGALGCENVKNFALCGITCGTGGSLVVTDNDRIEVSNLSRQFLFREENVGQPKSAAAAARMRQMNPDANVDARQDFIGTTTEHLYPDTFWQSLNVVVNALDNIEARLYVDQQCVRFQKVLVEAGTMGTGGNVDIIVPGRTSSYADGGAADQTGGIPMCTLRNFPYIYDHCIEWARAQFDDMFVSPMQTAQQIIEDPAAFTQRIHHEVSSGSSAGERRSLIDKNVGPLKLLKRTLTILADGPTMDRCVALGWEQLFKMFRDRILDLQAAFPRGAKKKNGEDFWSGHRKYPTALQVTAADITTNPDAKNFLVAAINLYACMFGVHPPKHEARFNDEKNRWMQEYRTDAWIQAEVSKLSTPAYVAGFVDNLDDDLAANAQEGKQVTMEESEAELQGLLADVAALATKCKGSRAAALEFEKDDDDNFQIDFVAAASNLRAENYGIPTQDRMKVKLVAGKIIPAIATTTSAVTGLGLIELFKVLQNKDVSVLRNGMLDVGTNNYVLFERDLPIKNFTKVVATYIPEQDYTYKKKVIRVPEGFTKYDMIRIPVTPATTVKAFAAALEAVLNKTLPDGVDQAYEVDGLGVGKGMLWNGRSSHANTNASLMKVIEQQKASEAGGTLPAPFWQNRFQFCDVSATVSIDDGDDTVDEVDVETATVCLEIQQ
The test is described as follows: Leishmania donovani Ubiquitin Activating Enzyme (LdE1). The settings on record: 30 µM. The format is functional.

For test [3], the target named is T2, Aspartate--tRNA(Asp/Asn) ligase (Mycobacterium tuberculosis (strain ATCC 25618 / H37Rv)) (UniProt P9WFW3). Also: in the data most compounds retested in dose-response had high values.
T2 sequence (whole entry): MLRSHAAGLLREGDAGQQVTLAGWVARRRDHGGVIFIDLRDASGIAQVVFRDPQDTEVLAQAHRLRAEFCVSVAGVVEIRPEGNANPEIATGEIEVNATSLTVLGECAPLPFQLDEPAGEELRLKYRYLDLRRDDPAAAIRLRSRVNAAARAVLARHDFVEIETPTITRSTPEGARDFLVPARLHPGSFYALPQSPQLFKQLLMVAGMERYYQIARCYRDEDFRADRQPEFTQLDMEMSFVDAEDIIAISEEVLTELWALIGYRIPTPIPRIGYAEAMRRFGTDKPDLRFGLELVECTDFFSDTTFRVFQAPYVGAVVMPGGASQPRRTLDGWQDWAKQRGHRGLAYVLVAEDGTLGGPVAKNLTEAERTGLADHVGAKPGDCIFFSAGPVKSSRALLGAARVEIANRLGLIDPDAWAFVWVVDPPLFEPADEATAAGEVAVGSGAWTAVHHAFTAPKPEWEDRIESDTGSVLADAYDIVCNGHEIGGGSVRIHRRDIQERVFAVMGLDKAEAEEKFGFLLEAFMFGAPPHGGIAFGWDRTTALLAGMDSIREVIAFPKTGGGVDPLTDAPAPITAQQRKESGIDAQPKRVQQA
The test is described as follows: Assay for Asp RNA synthetase-1 from Mycobacterium tuberculosis. The class given is functional. The settings on record: 30 µM.

The target in test [4] is AMP-activated protein kinase, AMPK (Homo sapiens) (UniProt P54646+O43741+P54619+Q9UGJ0+Q9Y478+Q13131+Q9UGI9). Description: AMP-dependent Kinase enzyme assay. An in vitro enzyme assay that detects ADP turnover that is directly proportional to AMPK activity. This uses naive AMPK that is activated during the assay with MK-8722. The format is functional. The settings on record: 30 µM.

In test [5] the target is Sialic acid-binding Ig-like lectin 9 (Homo sapiens) (UniProt Q9Y336). The test is described as follows: Hs-Siglec9 ALPHAscreen SOP 20170721. The settings on record: 10 µM. (In general: Bead proximity is the source of the signal in Alpha formats.)
For another test, the system named is Trypanosoma cruzi. The test is described as follows: Trypanosoma cruzi phosphomannomutase and mannose-1-phosphate guanylyltransferase assay. The class given is functional. The settings on record: 10 µM.
Test [6] deals with T3, Arginase-2, mitochondrial (Homo sapiens) (UniProt P78540).
T3 sequence (whole entry): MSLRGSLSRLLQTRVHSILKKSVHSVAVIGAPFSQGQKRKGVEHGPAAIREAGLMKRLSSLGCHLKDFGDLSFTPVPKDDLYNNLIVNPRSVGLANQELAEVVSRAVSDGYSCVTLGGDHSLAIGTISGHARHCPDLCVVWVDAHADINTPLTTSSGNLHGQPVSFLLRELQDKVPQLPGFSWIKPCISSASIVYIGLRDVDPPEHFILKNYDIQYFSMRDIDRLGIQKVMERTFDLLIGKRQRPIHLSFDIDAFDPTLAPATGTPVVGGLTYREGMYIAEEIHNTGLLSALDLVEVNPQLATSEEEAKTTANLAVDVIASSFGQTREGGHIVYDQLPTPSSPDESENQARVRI
Description: in vitro enzyme assay to detect the production of urea directly proportional to the activity of Arginase II. Also: in the data most compounds retested in dose-response had high values. The format is functional. The settings on record: 33.3 µM.

Test [7] has as its target T4, Proteasome subunit beta (Trypanosoma cruzi) (UniProt O96673).
T4 sequence (whole entry): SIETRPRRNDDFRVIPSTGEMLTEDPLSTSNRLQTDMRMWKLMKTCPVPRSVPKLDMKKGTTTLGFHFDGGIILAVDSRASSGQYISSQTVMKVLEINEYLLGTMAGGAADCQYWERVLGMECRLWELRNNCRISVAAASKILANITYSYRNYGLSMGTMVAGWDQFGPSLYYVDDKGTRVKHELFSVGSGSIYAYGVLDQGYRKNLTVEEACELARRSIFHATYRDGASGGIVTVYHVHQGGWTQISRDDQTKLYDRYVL
The test is described as follows: Trypanosoma cruzi proteasome chymotrypsin-like activity (TcProtChymo) assay. Also: in the data most compounds retested in dose-response had high values. The class given is functional. The settings on record: 9.37 µM.

The species entered for another test is Homo sapiens. The test is described as follows: To identify inhibition of the IFN signalling (Jak-Stat) pathway via expression of an eGFP reporter gene under the control of an IFN-stimulated response element (ISRE) containing MxA promoter. The format is functional. The settings on record: 30 µM. A general note: In a reporter assay the amount or activity of a reporter protein is the signal.

Test [8] deals with Shiga toxin 2 (Escherichia coli O157:H7) (UniProt P09385+P09386). The test is described as follows: E. coli 0.157:H7 Shiga Toxin SOP - stx2 screening assay. The class given is functional. The settings on record: 30 µM.
Test [9] concerns the target T5, Tyrosyl-tRNA synthetase, putative (Trypanosoma cruzi (strain CL Brener)) (UniProt Q4DSP6).
T5 sequence (whole entry): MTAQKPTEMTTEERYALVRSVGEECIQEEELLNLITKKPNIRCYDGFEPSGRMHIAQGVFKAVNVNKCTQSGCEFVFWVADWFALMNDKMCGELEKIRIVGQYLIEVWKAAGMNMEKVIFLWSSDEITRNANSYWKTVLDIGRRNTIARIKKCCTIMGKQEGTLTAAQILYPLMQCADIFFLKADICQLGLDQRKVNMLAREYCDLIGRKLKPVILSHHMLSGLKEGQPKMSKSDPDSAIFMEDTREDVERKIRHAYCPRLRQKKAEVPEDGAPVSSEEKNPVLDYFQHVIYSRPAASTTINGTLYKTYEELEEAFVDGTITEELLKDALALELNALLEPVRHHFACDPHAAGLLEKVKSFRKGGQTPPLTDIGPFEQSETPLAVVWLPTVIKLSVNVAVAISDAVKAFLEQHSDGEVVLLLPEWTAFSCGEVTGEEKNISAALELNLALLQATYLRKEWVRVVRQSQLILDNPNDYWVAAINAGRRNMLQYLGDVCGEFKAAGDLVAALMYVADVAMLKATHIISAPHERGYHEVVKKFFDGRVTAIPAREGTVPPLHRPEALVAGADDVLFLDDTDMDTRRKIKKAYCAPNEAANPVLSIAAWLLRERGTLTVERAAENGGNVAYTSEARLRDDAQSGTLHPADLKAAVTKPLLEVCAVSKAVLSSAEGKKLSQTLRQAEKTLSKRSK
The test is described as follows: Trypanosoma cruzi tyrosyl tRNA synthetase (TcYRS) _High Tyrosine SOP. Also: in the data most compounds retested in dose-response had high values. The settings on record: 30 µM. The class given is functional.

Test [10] has as its target T5, Tyrosyl-tRNA synthetase, putative (Trypanosoma cruzi (strain CL Brener)). Description: Trypanosoma cruzi tyrosyl tRNA synthetase (TcYRS) SOP. The format is functional. The settings on record: 30 µM.
For test [11], the target named is Chromo domain-containing protein 1 (Saccharomyces cerevisiae (strain ATCC 204508 / S288c) (Baker's yeast)) (UniProt P32657). Description: ScCHD-1 Enzyme Inhibition Assay. Also: in the data most compounds retested in dose-response had high values. The class given is functional. The settings on record: 30 µM.
Chain of Chromo domain-containing protein 1 (Saccharomyces cerevisiae (strain ATCC 204508 / S288c) (Baker's yeast)) (P32657 whole entry, the tested form may be a part): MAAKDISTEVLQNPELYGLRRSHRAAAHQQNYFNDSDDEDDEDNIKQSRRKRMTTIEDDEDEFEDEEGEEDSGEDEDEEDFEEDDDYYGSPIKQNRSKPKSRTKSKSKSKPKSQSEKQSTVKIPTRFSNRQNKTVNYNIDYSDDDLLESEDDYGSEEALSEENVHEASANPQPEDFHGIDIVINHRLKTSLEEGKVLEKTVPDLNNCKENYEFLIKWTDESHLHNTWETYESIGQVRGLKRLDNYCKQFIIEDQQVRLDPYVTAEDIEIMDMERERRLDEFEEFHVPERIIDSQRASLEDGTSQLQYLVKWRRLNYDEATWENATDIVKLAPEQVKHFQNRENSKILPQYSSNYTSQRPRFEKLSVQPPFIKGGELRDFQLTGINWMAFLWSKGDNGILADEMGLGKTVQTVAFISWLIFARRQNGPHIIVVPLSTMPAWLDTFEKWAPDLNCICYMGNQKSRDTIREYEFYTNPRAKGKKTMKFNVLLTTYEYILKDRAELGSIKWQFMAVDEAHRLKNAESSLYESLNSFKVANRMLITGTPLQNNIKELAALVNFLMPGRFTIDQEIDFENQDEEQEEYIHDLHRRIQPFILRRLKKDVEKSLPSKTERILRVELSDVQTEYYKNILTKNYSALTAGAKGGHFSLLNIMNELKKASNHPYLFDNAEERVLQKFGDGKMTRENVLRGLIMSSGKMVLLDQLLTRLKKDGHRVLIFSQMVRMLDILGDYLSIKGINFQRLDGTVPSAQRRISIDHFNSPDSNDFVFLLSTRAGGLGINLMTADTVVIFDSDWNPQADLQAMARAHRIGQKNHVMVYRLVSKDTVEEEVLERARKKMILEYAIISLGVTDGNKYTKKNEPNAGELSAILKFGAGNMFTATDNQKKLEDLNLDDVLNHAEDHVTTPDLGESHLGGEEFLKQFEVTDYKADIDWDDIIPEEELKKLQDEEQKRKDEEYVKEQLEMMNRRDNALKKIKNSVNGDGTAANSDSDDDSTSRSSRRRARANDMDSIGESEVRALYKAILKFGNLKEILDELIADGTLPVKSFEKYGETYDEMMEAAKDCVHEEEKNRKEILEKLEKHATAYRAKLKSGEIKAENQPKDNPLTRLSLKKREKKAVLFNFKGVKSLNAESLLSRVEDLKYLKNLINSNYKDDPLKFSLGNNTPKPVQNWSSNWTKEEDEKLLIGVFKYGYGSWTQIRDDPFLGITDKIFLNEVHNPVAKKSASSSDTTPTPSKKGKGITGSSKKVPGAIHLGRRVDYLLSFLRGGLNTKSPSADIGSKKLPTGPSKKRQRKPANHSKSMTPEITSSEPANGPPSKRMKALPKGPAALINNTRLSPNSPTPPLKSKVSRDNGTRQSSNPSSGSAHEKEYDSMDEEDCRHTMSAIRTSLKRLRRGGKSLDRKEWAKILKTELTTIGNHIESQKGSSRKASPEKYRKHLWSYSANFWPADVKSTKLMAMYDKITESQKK

Chain of Sialic acid-binding Ig-like lectin 9 (Homo sapiens) (Q9Y336 whole entry): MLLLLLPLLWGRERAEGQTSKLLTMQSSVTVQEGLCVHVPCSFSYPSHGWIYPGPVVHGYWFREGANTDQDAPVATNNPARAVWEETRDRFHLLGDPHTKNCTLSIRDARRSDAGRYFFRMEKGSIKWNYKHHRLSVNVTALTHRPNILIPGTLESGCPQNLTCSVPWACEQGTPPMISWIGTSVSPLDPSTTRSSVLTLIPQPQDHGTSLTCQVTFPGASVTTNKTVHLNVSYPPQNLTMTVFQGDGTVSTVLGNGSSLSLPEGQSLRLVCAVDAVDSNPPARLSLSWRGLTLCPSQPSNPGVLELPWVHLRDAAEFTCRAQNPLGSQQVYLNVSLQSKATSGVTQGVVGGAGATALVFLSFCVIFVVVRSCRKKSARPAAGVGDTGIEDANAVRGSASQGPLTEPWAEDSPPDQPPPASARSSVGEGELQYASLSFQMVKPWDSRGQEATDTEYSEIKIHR
Chain of Protein translocase subunit SecA (Escherichia coli (strain K12)) (P10408 whole entry): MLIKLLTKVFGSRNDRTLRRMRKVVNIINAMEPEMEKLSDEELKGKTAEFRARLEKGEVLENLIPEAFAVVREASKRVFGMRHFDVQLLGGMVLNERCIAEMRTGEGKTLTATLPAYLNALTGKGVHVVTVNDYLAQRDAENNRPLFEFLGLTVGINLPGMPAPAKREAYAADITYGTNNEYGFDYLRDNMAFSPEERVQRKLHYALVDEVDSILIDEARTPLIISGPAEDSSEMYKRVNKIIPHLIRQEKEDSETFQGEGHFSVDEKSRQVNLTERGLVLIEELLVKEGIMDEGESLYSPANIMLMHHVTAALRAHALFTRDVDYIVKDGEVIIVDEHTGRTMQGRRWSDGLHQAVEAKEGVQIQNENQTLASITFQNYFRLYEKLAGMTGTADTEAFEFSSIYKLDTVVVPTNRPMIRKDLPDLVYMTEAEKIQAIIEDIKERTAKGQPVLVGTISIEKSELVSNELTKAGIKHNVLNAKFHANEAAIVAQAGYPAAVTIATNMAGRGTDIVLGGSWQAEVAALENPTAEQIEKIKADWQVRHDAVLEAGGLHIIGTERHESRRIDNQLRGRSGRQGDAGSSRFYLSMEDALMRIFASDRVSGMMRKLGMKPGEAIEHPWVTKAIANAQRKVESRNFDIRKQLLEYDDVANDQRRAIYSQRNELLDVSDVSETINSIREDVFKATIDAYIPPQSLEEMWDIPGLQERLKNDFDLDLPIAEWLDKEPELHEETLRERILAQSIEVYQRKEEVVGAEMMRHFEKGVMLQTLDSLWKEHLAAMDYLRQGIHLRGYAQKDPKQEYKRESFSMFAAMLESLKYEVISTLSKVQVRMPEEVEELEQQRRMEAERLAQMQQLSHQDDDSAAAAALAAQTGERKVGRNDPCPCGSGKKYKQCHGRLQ

For `O=C(C1CC1)N1CCC2(CC1)OCCO2`, the Percent Effect was -2.52% in [1]; 7.89% in test [2]; 0.21% in test [3]; -0.0617% in test [4]; -9.69% in [5]; -4.38% in the test on Trypanosoma cruzi. In addition, the Percent Effect is 2.37% in test [6]; 14.1% in test [7]; 14.1% in the test filed under Homo sapiens; -6.13% in test [8]; 0% in test [9]; 10.4% in [10]. The Percent Effect in [11] was -6.58%.
On to `c1cc(NC2CC3(CCN(Cc4cc[nH]n4)C3)C2)ncn1` (configuration not stated), for which the Percent Effect in test [1] is -3.9%; in test [2], -4.05%; in test [3], -4.78%; in [4], 5.87%; in [5], 0.0436%; with Trypanosoma cruzi, 5.73%. The Percent Effect was -3.02% in [6]; 2.18% in test [7]; -4.19% in the test filed under Homo sapiens; 0.0104% in test [8]; 2.15% in test [9]; 3.9% in test [10]. In test [11], the Percent Effect was -8.87%.
For `c1ccc(CN2C[C@@H]3CCCO[C@@H]3[C@H](Nc3ccccn3)C2)nc1`, the Percent Effect in test [1] was -6.38%; in test [2], 5.41%; in [3], 3.79%; in test [4], -2.17%; in test [5] it was 3.76%; with Trypanosoma cruzi, 0.88%. Besides, the Percent Effect was 3.23% in test [6]; 8.15% in test [7]; -12.7% in the test filed under Homo sapiens; 8.28% in [8]; 6.45% in test [9]; 16.1% in [10]. The Percent Effect in test [11] was -2.77%.
As for `CN(C)c1ncc2c(n1)C1(CCN(CC3CC3)C1)COC2` (configuration not stated), the Percent Effect was 2.42% in test [1]; 0% in test [2]; 0.342% in test [3]; 0.164% in [4]; 8.71% in test [5]; -4.37% with Trypanosoma cruzi. In addition, the Percent Effect in test [6] is 0.798%; in [7] it was 13.1%; in the test listed under Homo sapiens, -7.22%; in [8], -16.3%; in [9] it was 7.29%; in test [10] it was 11.1%. For the same compound, the Percent Effect in test [11] was -5.42%.
